# Reference: PubChem BioAssay
# Active and inactive are the calls of the source. No rule for the calls is given here.
# Assay: Brca1-Bard1 BiLC signal decrease – luminescence, single concentration, counter-screen for Mdm2/MdmX interaction inhibitor project, confirmation (AID 504668)
# Details: Brca1/Bard1 bimolecular luciferase complementation counterscreen, at 8 µM, stronger effect = higher value
row,Structure (SMILES),inhibition
1,C=CCSc1nsc(NC(=O)Nc2ccc(F)cc2)n1,28% (active)
2,CCCNC(=O)c1ccc2c(=O)c(O)c(-c3cccc(Br)c3)[nH]c2c1,31.4% (active)
3,CCOC(=O)C(CC)(CC)C(=O)/C=C/c1cccc(Br)c1,29.2% (active)
4,COc1cccc(-c2sc3ccc(OC)cc3c2-c2ccc(OCCN3CCCC3)cc2)c1,27.8% (active)
5,CCCC(=O)NC(c1cccs1)c1cc(Cl)c2cccnc2c1O (centres undefined),24.8% (active)
6,COc1cccc(/C=N/NC(=O)CNC(=O)C(c2ccccc2)c2ccccc2)c1O,28.6% (active)
7,Cn1nccc1C(=O)N/N=C/c1c(O)ccc2ccccc12,31.1% (active)
8,c1ccc(CCc2nn3c(-c4ccncc4)nnc3s2)cc1,33.7% (active)
9,CCOc1cc(/C=N/N=C(\N)c2nonc2N)cc(Br)c1OCc1cccc2ccccc12,33.4% (active)
10,COc1ccc(-c2cc(C(=O)NNC3=NCCC3)c3c(C)nn(-c4ccccc4)c3n2)cc1,34.3% (active)
11,CCOC(=O)c1nc(NNC(=O)c2ccc([N+](=O)[O-])cc2)sc1C,27.4% (active)
12,Cc1cc(NC(=O)c2ccc(F)cc2F)n(-c2nc3ccccc3[nH]2)n1,29.6% (active)
13,Cc1ccc(S(=O)(=O)Nc2cc(-c3nn(C)c(=O)c4ccccc34)ccc2N2CCOCC2)cc1,29.6% (active)
14,CCOC(=O)c1c(CN(C)C)n(C)c2c(O)c(N=NC(N)=O)c3ccc(Br)cc3c12,27.9% (active)
15,CC(C)c1cccc(O)c(=O)c1,27.6% (active)
16,CCC(=O)NC(c1cccs1)c1ccc2cccnc2c1O (centres undefined),23.3% (active)
17,Oc1ccc(CNc2ccc(F)cc2)c2cccnc12,36% (active)
18,O=C(CCl)N1CCN2C(=O)c3ccccc3C12c1ccc(Cl)cc1 (centres undefined),28.5% (active)
19,O=[N+]([O-])c1cc(-c2nc(-c3ccncc3)no2)ccc1Cl,23.3% (active)
20,O=C(Nc1ccc(Cl)cc1)Nc1ccc(N2CCCC2)c(S(=O)(=O)Nc2ccccc2Cl)c1,24% (active)

row,Structure (SMILES),inhibition
1,O=C1Nc2cccnc2N(C(=O)CCl)c2ccccc21,31.2% (active)
2,O=C(CCl)N1N=C(c2ccco2)CC1c1ccco1 (centres undefined),31.2% (active)
3,CCN1CCN(CCCNC(=O)c2ccc(/C=C3/Sc4ccccc4N(Cc4ccccc4F)C3=O)cc2)CC1,24.1% (active)
4,CC[C@]1(C(=O)OC)[C@H]2C(=O)N(Cc3ccccc3)C(=O)[C@H]2[C@H]2CN=C(SCc3ccccc3)N21,35.8% (active)
5,S=C(Nc1ccc(Cl)c(Cl)c1)NC1CCN(Cc2ccccc2)CC1,28.5% (active)
6,O=C(/C(N=Nc1cccc([N+](=O)[O-])c1)=C(/O)c1ccc(Br)cc1)C(F)(F)F,24.9% (active)
7,CC(C)[C@@H]1CC[C@@H](C)C[C@H]1OC(=O)C[n+]1cc(-c2ccc(Cl)cc2)n2c1CCCCC2,28.7% (active)
8,Cc1c(Cl)c([N+](=O)[O-])nn1Cc1ccc(C(=O)N/N=C\c2cc(Cl)ccc2O)o1,32.4% (active)
9,COc1cc(C(=O)N/N=C(\Cc2ncc[nH]2)c2ccccc2)cc(OC)c1OC,23.7% (active)
10,Cc1ccc(/C=C2\SC(=S)N(CCCC(=O)N3CCOCC3)C2=O)cc1,30.5% (active)
11,CCOC(=O)c1c(-c2ccccc2)oc2ccc(OCC(O)CN(C)C)cc12 (centres undefined),32.5% (active)
12,O=C1/C(=C/c2ccc(F)cc2)SC(=S)N1CCCC(=O)N1CCCCC1CCO (centres undefined),23.7% (active)
13,N=c1ccn2c(n1)OC1C(O)C(CO)OC12 (centres undefined),45.7% (active)
14,Cc1oc(-c2ccccc2Cl)nc1CSCC(=O)N1CCCC1,25.7% (active)
15,Cc1ccc(C(C)C)cc1OCC(=O)Nc1nnc(C2CC2)s1,33.4% (active)
16,O=C(CSc1nnnn1-c1ccccc1)Nc1nsc(-c2ccccc2)n1,27.7% (active)
17,CC(=O)NC(c1ccco1)c1ccc2cccnc2c1O (centres undefined),27.7% (active)
18,CC(NC(=O)/C(C#N)=C/c1ccc(Cl)c([N+](=O)[O-])c1)c1ccccc1 (centres undefined),29% (active)
19,CN1CCN(C(c2ccc(C(F)(F)F)cc2)c2cc(Cl)c3cccnc3c2O)CC1 (centres undefined),24.6% (active)
